Data taken from PubChem BioAssay (Tox21).
Several values for one entry are separate records, joined by “and”; a condition that tells them apart may be missing. Identical values can stand only once. Records with an inconclusive call do not appear. Where a call stands in place of a potency, no number is given. Where a structure was tested more than once in an assay, its records may differ in their call. Activity calls are given as the source filed them. Unless noted, the call rests on the fitted dose curve; in most records, active means well fitted curve in the direction sought with a large enough effect in the repeat runs; inconclusive means weak or mixed curves; inactive means no such curve, though single readings can be large; an effect the other way counts as inactive or inconclusive.

Assays:
[1] = target: Acetylcholinesterase (Homo sapiens) (UniProt P22303); assay: Acetylcholinesterase (AChE) small molecule antagonists: enzyme-based qHTS assay with human liver microsomes (AID 1347399; calls by dose curve; further: nearly all actives have a fitted effect of over 60% in size); conditions: Potency: qHTS inhibition; outcome: qHTS inhibition
In short: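 Recombinant human AChE (50 mU/mL in the enzyme mix) and human liver microsomes (0.25 mg/mL final) were preincubated with compound and NADPH (0.25 mg/mL final) for 30 min at 37 C. Acetylthiocholine/DTNB was then added; thiocholine was read colorimetrically after 10 min at room temperature.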

[2] = target: Cytochrome P450 2D6 (Homo sapiens) (UniProt P10635); assay: Cytochrome P450 Family 2 Subfamily D Member 6 (CYP2D6) small molecule antagonists: luciferase reporter qHTS assay (AID 1671196); further: nearly all actives have a fitted effect of over 50% in size
In short: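 CYP2D6 activity was followed as luminescence from its luciferin product after a 1 h NADPH-driven reaction at room temperature. Enzyme-substrate mix and compound were pre-incubated for 10 min, and the signal was read 20 min after adding detection reagent.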

[3] = target: Cytochrome P450 2C19 (Homo sapiens) (UniProt P33261); assay: Cytochrome P450 Family 2 Subfamily C Member 19 (CYP2C19) small molecule antagonists: luciferase reporter qHTS assay (AID 1671197); further: nearly all actives have a fitted effect of over 65% in size
In short: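 Inhibition of CYP2C19 was scored from loss of luminescence in a P450-Glo proluciferin substrate assay, NADPH-started and run 1 h at 37C, with ketoconazole as positive control.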

[4] = target: Cytochrome P450 2C9 (Homo sapiens) (UniProt P11712); assay: Cytochrome P450 Family 2 Subfamily C Member 9 (CYP2C9) small molecule antagonists: luciferase reporter qHTS assay (AID 1671198); further: nearly all actives have a fitted effect of over 50% in size
In short: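 P450-Glo proluciferin substrate with CYP2C9 enzyme; 10 min RT preincubation, then NADPH regeneration 1 h at 37C; luciferin detection reagent 20 min RT, luminescence in relative luminescence units.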

[5] = target: Cytochrome P450 1A2 (Homo sapiens) (UniProt P05177); assay: Cytochrome P450 Family 1 Subfamily A Member 2 (CYP1A2) small molecule antagonists: luciferase reporter qHTS assay (AID 1671199); further: nearly all actives have a fitted effect of over 50% in size
In short: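 Luminescence from luciferin formed by CYP1A2 from a proluciferin substrate, read 20 min after detection reagent. Compound was pre-incubated 10 min with enzyme-substrate, and reaction started with NADPH regeneration solution for 1 h at room temperature; furafylline control.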

[6] = target: Cytochrome P450 3A4 (Homo sapiens) (UniProt P08684); assay: Cytochrome P450 Family 3 Subfamily A Member 4 (CYP3A4) small molecule antagonists: luciferase reporter qHTS assay (AID 1671201); further: nearly all actives have a fitted effect of over 50% in size
In short: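 Proluciferin-to-luciferin conversion by CYP3A4, NADPH-regenerated, 1 h RT; luminescence read as RLU. Ketoconazole as control.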

[7] = target: Voltage-gated inwardly rectifying potassium channel KCNH2 (Homo sapiens) (UniProt Q12809); assay: Human Ether-a-go-go-Related Gene (hERG) channel small molecule antagonists: fluorescence cell-based qHTS assay (AID 1671200); further: nearly all actives have a fitted effect of over 50% in size
In short: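 Kinetic two-minute fluorescence traces, sampled at 1 s, were collected following thallium stimulus of U2OS cells (1000 per well) that had been cultured overnight at 37 C and loaded with FluxOR II.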
Potency means the concentration at half of the fitted maximal effect.

Chain of Cytochrome P450 3A4 (Homo sapiens) (P08684 whole entry, looked up): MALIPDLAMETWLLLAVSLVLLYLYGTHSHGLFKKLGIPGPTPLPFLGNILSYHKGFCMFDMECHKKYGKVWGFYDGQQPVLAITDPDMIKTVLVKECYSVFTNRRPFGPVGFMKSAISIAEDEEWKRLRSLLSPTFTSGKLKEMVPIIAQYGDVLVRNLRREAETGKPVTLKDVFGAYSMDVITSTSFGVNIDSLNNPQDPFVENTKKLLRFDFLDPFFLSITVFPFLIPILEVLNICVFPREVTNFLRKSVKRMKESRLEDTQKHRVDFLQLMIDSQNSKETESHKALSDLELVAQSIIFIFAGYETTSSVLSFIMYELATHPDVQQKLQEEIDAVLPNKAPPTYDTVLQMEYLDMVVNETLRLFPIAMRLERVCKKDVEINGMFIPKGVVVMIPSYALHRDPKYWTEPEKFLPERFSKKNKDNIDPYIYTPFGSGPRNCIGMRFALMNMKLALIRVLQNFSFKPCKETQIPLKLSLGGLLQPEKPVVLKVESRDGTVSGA
Chain of Cytochrome P450 2C9 (Homo sapiens) (P11712 whole entry, looked up): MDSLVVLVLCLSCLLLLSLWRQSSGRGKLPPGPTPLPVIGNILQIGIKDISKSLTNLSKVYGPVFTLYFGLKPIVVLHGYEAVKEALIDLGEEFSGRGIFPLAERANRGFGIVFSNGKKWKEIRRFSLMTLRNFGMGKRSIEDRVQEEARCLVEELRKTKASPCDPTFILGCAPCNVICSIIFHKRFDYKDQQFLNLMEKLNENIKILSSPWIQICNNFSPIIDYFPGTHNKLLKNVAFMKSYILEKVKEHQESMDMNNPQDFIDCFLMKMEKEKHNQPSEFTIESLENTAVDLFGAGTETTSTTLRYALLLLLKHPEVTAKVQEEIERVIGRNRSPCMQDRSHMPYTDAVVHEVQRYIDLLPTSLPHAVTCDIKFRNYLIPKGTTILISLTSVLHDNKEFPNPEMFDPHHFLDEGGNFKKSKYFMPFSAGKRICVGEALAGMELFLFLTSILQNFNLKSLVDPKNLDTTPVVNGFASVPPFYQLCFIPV
Chain of Cytochrome P450 2D6 (Homo sapiens) (P10635 whole entry, looked up): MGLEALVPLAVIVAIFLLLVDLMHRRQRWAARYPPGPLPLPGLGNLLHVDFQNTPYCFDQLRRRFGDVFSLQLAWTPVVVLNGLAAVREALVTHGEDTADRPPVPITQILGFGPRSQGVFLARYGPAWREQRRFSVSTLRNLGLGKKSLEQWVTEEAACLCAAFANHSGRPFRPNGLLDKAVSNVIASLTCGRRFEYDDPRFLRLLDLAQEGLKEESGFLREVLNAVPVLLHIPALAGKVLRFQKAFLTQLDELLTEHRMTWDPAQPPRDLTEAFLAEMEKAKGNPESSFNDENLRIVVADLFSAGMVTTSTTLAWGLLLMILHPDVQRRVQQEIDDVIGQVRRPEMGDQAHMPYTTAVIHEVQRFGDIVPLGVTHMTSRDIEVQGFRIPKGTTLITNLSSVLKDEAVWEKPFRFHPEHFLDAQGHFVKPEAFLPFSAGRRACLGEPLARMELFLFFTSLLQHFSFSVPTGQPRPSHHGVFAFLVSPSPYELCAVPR
Chain of Acetylcholinesterase (Homo sapiens) (P22303 whole entry, looked up): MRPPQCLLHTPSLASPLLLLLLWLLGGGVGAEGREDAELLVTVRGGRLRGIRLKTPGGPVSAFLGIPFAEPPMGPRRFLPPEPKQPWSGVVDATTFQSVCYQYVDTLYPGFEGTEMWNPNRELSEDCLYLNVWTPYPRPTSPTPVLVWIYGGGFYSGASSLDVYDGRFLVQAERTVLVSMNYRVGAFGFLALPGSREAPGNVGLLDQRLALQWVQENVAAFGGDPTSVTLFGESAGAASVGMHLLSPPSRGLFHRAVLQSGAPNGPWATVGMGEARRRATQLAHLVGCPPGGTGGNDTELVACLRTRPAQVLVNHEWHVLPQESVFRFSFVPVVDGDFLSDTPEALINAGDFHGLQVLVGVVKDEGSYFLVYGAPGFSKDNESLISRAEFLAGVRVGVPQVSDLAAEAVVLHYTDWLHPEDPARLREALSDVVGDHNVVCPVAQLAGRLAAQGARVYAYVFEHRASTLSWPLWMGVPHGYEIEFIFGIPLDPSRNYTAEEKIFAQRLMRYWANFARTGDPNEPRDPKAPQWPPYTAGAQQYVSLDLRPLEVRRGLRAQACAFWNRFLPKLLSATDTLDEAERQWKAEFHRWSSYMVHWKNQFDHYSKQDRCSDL
Chain of Cytochrome P450 1A2 (Homo sapiens) (P05177 whole entry, looked up): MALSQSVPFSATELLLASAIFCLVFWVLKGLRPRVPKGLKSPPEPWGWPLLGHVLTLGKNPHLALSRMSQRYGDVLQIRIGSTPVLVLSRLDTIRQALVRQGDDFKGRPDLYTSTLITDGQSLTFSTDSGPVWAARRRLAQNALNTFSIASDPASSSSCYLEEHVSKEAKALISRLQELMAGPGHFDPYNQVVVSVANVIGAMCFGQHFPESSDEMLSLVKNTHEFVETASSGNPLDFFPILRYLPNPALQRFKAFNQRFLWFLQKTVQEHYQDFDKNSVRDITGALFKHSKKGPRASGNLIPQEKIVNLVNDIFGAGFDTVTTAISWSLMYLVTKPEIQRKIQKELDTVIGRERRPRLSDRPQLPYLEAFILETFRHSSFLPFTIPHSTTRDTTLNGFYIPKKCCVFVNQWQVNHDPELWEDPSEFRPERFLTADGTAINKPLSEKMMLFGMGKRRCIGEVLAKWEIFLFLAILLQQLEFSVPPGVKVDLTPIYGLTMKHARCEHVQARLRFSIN
Chain of Voltage-gated inwardly rectifying potassium channel KCNH2 (Homo sapiens) (Q12809 whole entry, looked up): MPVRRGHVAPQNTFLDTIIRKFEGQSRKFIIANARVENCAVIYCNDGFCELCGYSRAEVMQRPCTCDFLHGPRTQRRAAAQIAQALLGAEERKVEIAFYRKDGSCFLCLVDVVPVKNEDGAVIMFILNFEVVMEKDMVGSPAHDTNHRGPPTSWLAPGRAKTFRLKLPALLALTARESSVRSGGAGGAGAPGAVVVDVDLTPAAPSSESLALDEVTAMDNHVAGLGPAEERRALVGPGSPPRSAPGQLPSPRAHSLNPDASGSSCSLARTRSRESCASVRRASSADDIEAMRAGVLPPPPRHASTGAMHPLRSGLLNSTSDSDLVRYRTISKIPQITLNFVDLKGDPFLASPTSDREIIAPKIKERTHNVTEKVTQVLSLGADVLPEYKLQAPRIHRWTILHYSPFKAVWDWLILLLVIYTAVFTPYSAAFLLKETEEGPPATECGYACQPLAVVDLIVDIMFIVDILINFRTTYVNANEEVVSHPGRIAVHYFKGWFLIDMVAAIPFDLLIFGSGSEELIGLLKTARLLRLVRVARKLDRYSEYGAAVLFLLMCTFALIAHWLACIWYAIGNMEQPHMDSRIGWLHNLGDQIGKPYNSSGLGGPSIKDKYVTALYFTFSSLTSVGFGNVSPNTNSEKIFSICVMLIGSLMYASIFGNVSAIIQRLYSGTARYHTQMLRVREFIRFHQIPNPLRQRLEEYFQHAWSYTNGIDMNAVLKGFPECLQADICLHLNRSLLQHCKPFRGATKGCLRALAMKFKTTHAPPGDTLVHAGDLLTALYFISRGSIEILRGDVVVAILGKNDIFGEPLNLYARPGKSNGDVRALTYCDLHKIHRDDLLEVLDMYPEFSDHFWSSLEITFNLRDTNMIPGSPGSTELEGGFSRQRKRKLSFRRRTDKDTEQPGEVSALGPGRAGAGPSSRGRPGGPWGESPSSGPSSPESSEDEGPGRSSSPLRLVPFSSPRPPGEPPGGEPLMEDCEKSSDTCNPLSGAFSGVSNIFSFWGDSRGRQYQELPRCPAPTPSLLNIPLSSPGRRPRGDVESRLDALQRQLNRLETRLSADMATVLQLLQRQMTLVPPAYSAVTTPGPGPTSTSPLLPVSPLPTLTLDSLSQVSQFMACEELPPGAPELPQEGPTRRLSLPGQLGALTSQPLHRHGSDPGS
Chain of Cytochrome P450 2C19 (Homo sapiens) (P33261 whole entry, looked up): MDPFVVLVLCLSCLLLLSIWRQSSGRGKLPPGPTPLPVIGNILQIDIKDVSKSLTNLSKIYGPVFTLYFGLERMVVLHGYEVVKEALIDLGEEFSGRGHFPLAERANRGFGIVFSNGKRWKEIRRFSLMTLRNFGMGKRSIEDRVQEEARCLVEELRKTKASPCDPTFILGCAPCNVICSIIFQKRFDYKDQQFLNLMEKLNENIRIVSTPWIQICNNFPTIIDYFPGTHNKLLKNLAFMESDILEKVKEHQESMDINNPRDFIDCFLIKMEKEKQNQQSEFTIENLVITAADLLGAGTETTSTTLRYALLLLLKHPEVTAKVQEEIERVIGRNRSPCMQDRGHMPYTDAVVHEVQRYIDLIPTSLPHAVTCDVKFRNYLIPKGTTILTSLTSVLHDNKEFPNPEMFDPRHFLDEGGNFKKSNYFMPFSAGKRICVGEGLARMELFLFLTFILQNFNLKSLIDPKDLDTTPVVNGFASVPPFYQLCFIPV

SMILES	Potency [1]	Potency [2]	Potency [3]	Potency [4]	Potency [5]	Potency [6]	Potency [7]	outcome [1]
C=CC(=O)OCC	inactive	inactive	inactive	inactive	inactive	inactive		
Nc1ccccc1C(=O)OCC(O)CO (stereo not given)	inactive	inactive	inactive	inactive	inactive	inactive	inactive	
Clc1ccccc1	inactive	inactive	inactive	inactive	inactive	inactive	inactive	
O=C(Cc1ccccc1)c1ccccc1	inactive	22.4 µM (active)	11.2 µM (active)	inactive	12.6 µM (active)	inactive		
CNC(=O)Oc1cccc(N=CN(C)C)c1	63.3 µM (active)	79.6 µM (active)	79.6 µM (active)	79.6 µM (active)		inactive	inactive	
C1CS1	inactive	inactive	inactive	inactive	64.9 µM (active)	inactive		
C=C(C)C(=O)OCCCCOC(=O)C(=C)C	inactive	inactive	7.96 µM (active)	39.9 µM (active)	25.2 µM (active)	inactive		
CCC(C)(C)O	inactive	inactive	inactive	inactive		inactive		
CCCCCCCCCCCCCCCl	inactive	inactive	inactive	inactive		inactive	inactive	
CC(C)C1(C)N=C(c2ncccc2C(=O)O)NC1=O (stereo not given)	inactive	inactive	inactive	inactive	inactive	inactive	inactive	
C=CC(=O)NC(C)(C)CC(C)=O	inactive	35.6 µM (active)	inactive	inactive	inactive	inactive	inactive	
CCOP(=S)(S)OCC	inactive	inactive	33.4 µM (active)	21.1 µM (active)		inactive	inactive	
COC1CC(=C(c2cccs2)c2cccs2)C[N+](C)(C)C1 (stereo not given)	inactive	0.309 µM (active)	inactive	inactive	inactive	inactive		
O=C(CCl)CCl	inactive	inactive	inactive	inactive	inactive	inactive	inactive	
CC(C)[C@@H](C(=O)O[C@@H](C#N)c1cccc(Oc2ccccc2)c1)c1ccc(Cl)cc1	inactive	32.2 µM (active) and inactive	9.07 µM (active) and 31.7 µM (active)	7.21 µM (active) and 12.6 µM (active)	inactive	inactive	inactive	
CN1C(=O)CN=C(c2ccccc2)c2cc([N+](=O)[O-])ccc21	inactive	inactive	inactive		inactive		inactive	
NNCCO	inactive	inactive	inactive	inactive	inactive	inactive		
FC(Cl)(Cl)C(F)(Cl)Cl	inactive	inactive	inactive	inactive		inactive		
SCc1ccccc1	inactive	inactive	7.31 µM (active)	36.6 µM (active)	32.6 µM (active)	inactive		
C=CCOC(=O)C(C)(C)OC(=O)c1cc(-n2c(=O)cc(C(F)(F)F)n(C)c2=O)ccc1Cl	inactive	27.7 µM (active)	49.3 µM (active)	15.6 µM (active)			inactive	
ClCc1ccccc1Cl	inactive	inactive	inactive	inactive			inactive	

SMILES	Potency [1]	Potency [2]	Potency [3]	Potency [4]	Potency [5]	Potency [6]	Potency [7]	outcome [1]
O=C1c2ccccc2C(=O)N1SC(Cl)(Cl)Cl	inactive	inactive	78.5 µM (active) and 20 µM (active)	24.8 µM (active) and 11.2 µM (active)	24.8 µM (active) and 22.4 µM (active)	inactive	24.2 µM (active) and 38.9 µM (active)	
C=CCSSCC=C	inactive	inactive	7.96 µM (active)		31.7 µM (active)	inactive	inactive	
CCCCCCCCCCCCN(C)C	inactive	inactive		inactive	35.6 µM (active)	inactive	inactive	
CN(C)N	inactive	inactive		inactive	35.6 µM (active)	inactive	inactive	
O=C(NC(=O)c1cc(F)c(F)cc1Cl)Nc1cc(F)ccc1N1CCC(C(=O)O)CC1	inactive	inactive	inactive		inactive	inactive	inactive	
CCCCOC(=O)CCC(=O)OCCCC	inactive	inactive			20 µM (active)	inactive	inactive	
C=C(Cl)Cl	inactive	inactive	75.6 µM (active)			inactive	inactive	
Cc1ccc2c(C)cccc2c1	inactive		inactive	inactive	inactive			
CC(=O)OC(c1ccccc1)C(Cl)(Cl)Cl (stereo not given)	inactive	inactive	inactive		inactive	inactive		
CCC1(CC)C(=O)NC(=O)NC1=O	inactive	inactive		inactive	inactive		inactive	
CC(C)CCCCCCCOC(=O)c1ccccc1C(=O)OCCCCCCCC(C)C	inactive	inactive	inactive		inactive	inactive	inactive	
CCOc1cccc(C2(N3CCN(c4ccccc4)CC3)CCC(C)CC2)c1 (stereo not given)		inactive	inactive		20 µM (active)	inactive	inactive	inactive
CCOC(=O)c1cncn1C(C)c1ccccc1 (stereo not given)	inactive	inactive		12.3 µM (active)			inactive	
NC(=S)c1c(Cl)cccc1Cl	inactive	inactive	inactive		28.3 µM (active)	28.3 µM (active)		
COC(=O)Cc1ccccc1	inactive	inactive	inactive		inactive		inactive	
CCSCc1ccccc1OC(=O)NC	inactive	inactive	inactive		63.3 µM (active)	inactive	inactive	
CCN(C(C)=O)c1cccc(-c2ccnc3c(C#N)cnn23)c1	inactive	inactive	27.5 µM (active)		inactive		inactive	
COc1ccc2c(c1OC)C(=O)O[C@H]2[C@@H]1c2cc3c(cc2CCN1C)OCO3	inactive		3.89 µM (active)	5.49 µM (active)	inactive			
CCOC(=O)c1cn2nc(OP(=S)(OCC)OCC)cc2nc1C	2 µM (active)		2.52 µM (active)	5.03 µM (active)	8.94 µM (active)			
O=[N+]([O-])c1cc(Cl)c(Cl)cc1Cl	inactive	inactive		inactive	5.61 µM (active)		inactive	
COCc1cnc(C2=NC(C)(C(C)C)C(=O)N2)c(C(=O)O)c1 (stereo not given)	inactive	inactive		35.6 µM (active)			inactive	

SMILES	Potency [1]	Potency [2]	Potency [3]	Potency [4]	Potency [5]	Potency [6]	Potency [7]	outcome [1]
CCCCC1C(=O)NC(=O)N(C2CCCCC2)C1=O (stereo not given)	inactive	inactive	27.5 µM (active)		inactive		inactive	
O=S(=O)(Cl)Cl	inactive	inactive		inactive	inactive	inactive	inactive	
CON(C)C(=O)Nc1ccc(Cl)cc1	inactive	inactive	39.9 µM (active)		7.1 µM (active)	inactive	inactive	
CCOC(=O)NC(O)C(Cl)(Cl)Cl (stereo not given)	inactive	inactive		inactive	inactive		inactive	
CN(C1CCCCC1)C1CCCCC1	inactive	3.17 µM (active)	inactive		inactive	inactive	inactive	
OCCSSCCO	inactive	inactive	56.4 µM (active)			inactive		
CC(Oc1cccc(Cl)c1)C(=O)O (stereo not given)	inactive	inactive	inactive		inactive		inactive	
C=CCc1ccccc1O	inactive	inactive	inactive		31.7 µM (active)	inactive		
O=C(O)C(F)(F)C(F)(F)C(F)(F)C(F)(F)C(F)(F)F	inactive	inactive		15.9 µM (active)	inactive		inactive	
CCC(=O)O[C@@H]1C=C2CCC3C(CCC4(C)C3CC[C@@H]4OC(=O)CC)C2CC1 (stereo not given in full)	inactive	inactive		15.5 µM (active)		inactive		
O=C([O-])c1ccccn1.O=C([O-])c1ccccn1.O=C([O-])c1ccccn1.[Cr+3]	inactive	79.9 µM (active)			79.9 µM (active)			
CCCC[P+](CC)(CCCC)CCCC (tested in a mixture with another compound)	inactive	0.0716 µM (active)		inactive	inactive	inactive	24.7 µM (active)	
Oc1cccc(Cl)c1	inactive	inactive		inactive		inactive	inactive	
CCNC(=O)NC(=O)/C(C#N)=N/OC	inactive	inactive	inactive			inactive	inactive	
CCCCC#N	inactive	inactive		inactive	inactive	inactive	inactive	
O=C(Cl)OCCOCCOC(=O)Cl	inactive	79.6 µM (active)				inactive		
Cc1cnc(C2=NC(C)(C(C)C)C(=O)N2)c(C(=O)O)c1 (stereo not given)	inactive	inactive		inactive	inactive			
CCOC(=O)C1OC1(C)c1ccccc1 (stereo not given)	inactive	71.6 µM (active) and inactive	35.9 µM (active) and 71 µM (active)			inactive	inactive	
C[N+]1(CCC(C(N)=O)(c2ccccc2)c2ccccc2)CCCCC1	inactive		inactive	inactive	inactive	inactive	inactive	
COc1cc(CC(C)N)c(OC)cc1Br (stereo not given)	inactive		inactive	inactive	5.2 µM (active)		inactive	
